Data published in PubChem BioAssay (NCATS).
Results filed as inconclusive are left out. The source made the active and inactive calls. Unless noted, calls come from the whole dose curve. Residues, ends and D or L forms follow the SMILES beside them.

System: not listed separately
Experiment: AP1 Signaling Pathway (AID 357; active = well fitted curve in either direction with a large enough effect, not every such curve was filed as active;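 note: ME-180 reporter cells stimulated with EGF at its EC50 level; % is set by controls: 0 for no effect and ±100 for the full control effect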)
Conditions: ME-180 (cervical carcinoma) AP-1-bla reporter, EGF-induced, beta-lactamase ratio, 5 h; at 7.69 µM (top of the series) unless noted
Method in brief: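 AP-1-bla ME-180 cells, Opti-MEM + 0.5% dialyzed FBS, plated overnight 37 °C. Cpd titration + EC50 EGF, 5 h 37 °C. CCF4 2.5 h RT; ex 405, em 460/530 ratio → %activity, AC50.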
For `C[C@@H](N1CCOCC1)[C@@](O)(c1ccccc1)c1ccccn1`, the activity change, negative = inhibition was 2.55% (inactive). In the case of `O=C(O)c1ccccc1C1c2ccccc2Oc2ccccc21`, the activity change, negative = inhibition is reported as 2.36% (inactive). With `C[C@@H](CS(=O)(=O)Cc1ccccc1)C(N)=O` the activity change, negative = inhibition was 8.67% (inactive). With `Nc1cccc2cc(S(=O)(=O)Nc3ccc(C(=O)O)cc3)ccc12` the activity change, negative = inhibition was -0.623% (inactive). In the case of `Nc1c(OCC(=O)O)ccc2cc(S(=O)(=O)O)ccc12`, the activity change, negative = inhibition is reported as 3.51% (inactive). For `O=C(O)c1nn(-c2ccc(Cl)cc2)c2c1C(=O)c1ccccc1C2=O`, the activity change, negative = inhibition was -2.08% (inactive). With `CN1CCCN(C)C1c1cc([N+](=O)[O-])ccc1O` the activity change, negative = inhibition was 7.56% (inactive). In the case of `Cc1cc(Cl)ccc1OCC(=O)Nc1nc(N)nc(N)n1`, the activity change, negative = inhibition is reported as 7.35% (inactive). With `CC(=O)N[C@H](Cc1ccc(O)cc1)C(=O)O` the activity change, negative = inhibition was -0.588% (inactive). For `O=C(O)c1ccccc1C(=O)Nc1cc2c(cc1Br)-c1ccccc1C2=O`, the activity change, negative = inhibition was -2.84% (inactive). In the case of `[O-][N+]1(CC[N+]2([O-])CCCCC2)CCCCC1`, the activity change, negative = inhibition is reported as -8.89% (inactive). In the case of `COc1ccc([C@H](O)c2ccccn2)cc1`, the activity change, negative = inhibition is reported as -0.268% (inactive). For `O=c1[nH]cc(CS(=O)(=O)Cc2c[nH]c(=O)[nH]c2=O)c(=O)[nH]1`, the activity change, negative = inhibition was -0.933% (inactive). With `O=C(O)c1ccc(Nc2ccnc3cc(Cl)ccc23)cc1O` the activity change, negative = inhibition was -7.31% (inactive). With `N#CC(CC(=O)O)=C(c1ccccc1)c1ccccc1` the activity change, negative = inhibition was 6.62% (inactive). For `N[C@H]1[C@@H](C(=O)O)[C@H]2C=C[C@H]1C2`, the activity change, negative = inhibition was 7.53% (inactive). In the case of `N[C@H](CO)C(=O)NCC(=O)O` (HELM PEPTIDE1{[dS].G}$$$$V2.0), the activity change, negative = inhibition is reported as -4.49% (inactive). In the case of `COC(=O)CCCC(=O)O`, the activity change, negative = inhibition is reported as 1.55% (inactive). With `N#C[C@H]1CN[C@H](N)N[C@@H]1N` the activity change, negative = inhibition was 2.11% (inactive). For `NC(N)=N/N=C\c1ccc(O)c(C(=O)O)c1`, the activity change, negative = inhibition was 12.8% (inactive). With `O=C(O)CNCCc1ccccc1` the activity change, negative = inhibition was 7.75% (inactive). With `Oc1ccc(Cl)cc1C=Nc1cnc2ccccc2c1` the activity change, negative = inhibition was 3.1% (inactive). For `O=C1C2[C@@H](c3ccccc3)N[C@@H](c3ccccc3)C1[C@H](c1ccccc1)N[C@H]2c1ccccc1`, the activity change, negative = inhibition was -5.02% (inactive). In the case of `O=CN1CCN(C[C@H](O)CN2CCCCC2)CC1`, the activity change, negative = inhibition is reported as 9% (inactive). With `CC(=O)O[C@H]1CC[C@@]2(C)[C@@H](CC[C@H]3[C@H]2CC(=O)[C@@]2(C)[C@@H]3C[C@H]3CC(C)=CC(=O)[C@H]32)C1` the activity change, negative = inhibition was 5.01% (inactive). With `Nc1nccc(Nc2ccc(S(N)(=O)=O)cc2)n1` the activity change, negative = inhibition was 2.96% (inactive). For `COc1ccc(/C=N\NC(=O)O)cc1`, the activity change, negative = inhibition was 7.79% (inactive). With `Cc1ccc(N2CCN(CCC(=O)O)CC2)cc1` the activity change, negative = inhibition was 4.25% (inactive). For `O=C(O)[C@@H]1[C@@H](C(=O)NCc2ccccn2)[C@@H]2C=C[C@@H]1O2`, the activity change, negative = inhibition was -9.66% (inactive). With `O=C(O)c1ccc(C(=O)c2ccccc2)c(C(=O)O)c1` the activity change, negative = inhibition was 21.3% (inactive). With `O=C1[C@@H]2[C@@H]3C=C[C@H]([C@@H]2C(=O)N1CN1CCSCC1)[C@@H]1[C@@H]2C(=O)N(CN4CCSCC4)C(=O)[C@@H]2[C@H]31` the activity change, negative = inhibition was 11.7% (inactive). For `O=C(NCc1cccnc1)[C@@H]1[C@@H](C(=O)O)[C@H]2CC[C@@H]1O2`, the activity change, negative = inhibition was 1.51% (inactive). For `CC(=O)[C@@H](C)CCO[C@@]1(C)OCC[C@@H]1C`, the activity change, negative = inhibition was 12.4% (inactive). In the case of `O=C(O)[C@@H](Cc1c[nH]c2ccccc12)C(=O)NO`, the activity change, negative = inhibition is reported as -4.03% (inactive). With `CCCCn1cnc2c(SC)ncnc21` the activity change, negative = inhibition was -0.746% (inactive). In the case of `Cc1cc2ccc(OC(=O)c3ccc(N=C(N)N)cc3)cc2oc1=O`, the activity change, negative = inhibition is reported as 5.35% (inactive). With `O=C(O)CSc1cc(-c2ccccc2)nc2ccccc12` the activity change, negative = inhibition was 4.39% (inactive). With `O=C(O)c1ccccc1CN1CCC[C@@H](C(=O)O)C1` the activity change, negative = inhibition was -3.95% (inactive). For `NS(=O)(=O)c1ccc(NCc2cnc3ccccc3n2)cc1`, the activity change, negative = inhibition was 5.55% (inactive).

Target: Cytochrome P450 1A2 (Homo sapiens) (UniProt P05177)
Sequence (P05177 whole entry, looked up): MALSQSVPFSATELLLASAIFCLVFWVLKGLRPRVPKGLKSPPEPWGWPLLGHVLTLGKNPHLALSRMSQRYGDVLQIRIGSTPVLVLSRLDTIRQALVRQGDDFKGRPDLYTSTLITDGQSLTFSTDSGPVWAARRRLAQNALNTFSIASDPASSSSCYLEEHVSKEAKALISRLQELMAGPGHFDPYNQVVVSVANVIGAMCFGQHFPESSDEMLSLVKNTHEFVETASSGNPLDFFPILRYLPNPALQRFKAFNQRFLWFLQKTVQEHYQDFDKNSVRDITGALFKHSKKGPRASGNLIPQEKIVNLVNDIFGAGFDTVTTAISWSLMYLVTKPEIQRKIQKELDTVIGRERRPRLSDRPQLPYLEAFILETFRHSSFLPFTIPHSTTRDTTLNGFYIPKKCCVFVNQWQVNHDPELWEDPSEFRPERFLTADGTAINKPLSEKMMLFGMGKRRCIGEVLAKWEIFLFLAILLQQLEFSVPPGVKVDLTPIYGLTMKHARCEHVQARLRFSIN
Experiment: p450-cyp1a2 (AID 410); note: potency is the fitted concentration of half-maximal effect;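 for activity change, negative = inhibition: -100% = full effect of reference inhibitor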
Conditions: recombinant CYP1A2, luciferin-ME demethylation, luminescence; series mostly up to 11.4 µM; activity change, negative = inhibition: at the top concentration
Method in brief: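 20nM CYP1A2, 100uM Luciferin-ME (=Km), 100mM KPO4; cpd 10 min RT; +NADPH regen, 60 min RT; stop/detect 20 min; luminescence. Normalized to furafylline 57 uM = full inhibition.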
For `C[C@@H](N1CCOCC1)[C@@](O)(c1ccccc1)c1ccccn1`, the activity change, negative = inhibition was -2.5% [at 2.29 µM] (inactive). For `O=C(O)c1ccccc1C1c2ccccc2Oc2ccccc21`, the activity change, negative = inhibition was -20.4% [at 2.29 µM] (inactive). For `C[C@@H](CS(=O)(=O)Cc1ccccc1)C(N)=O`, the “activity change, negative = inhibition” value was -13.3% (inactive). With `Nc1cccc2cc(S(=O)(=O)Nc3ccc(C(=O)O)cc3)ccc12` the “activity change, negative = inhibition” value was 2.5% (inactive). In the case of `Nc1c(OCC(=O)O)ccc2cc(S(=O)(=O)O)ccc12`, the “activity change, negative = inhibition” value is reported as -5.4% (inactive). With `O=C(O)c1nn(-c2ccc(Cl)cc2)c2c1C(=O)c1ccccc1C2=O` the Potency was 0.251 µM (active). For `CN1CCCN(C)C1c1cc([N+](=O)[O-])ccc1O`, the “activity change, negative = inhibition” value was -14.3% (inactive). With `Cc1cc(Cl)ccc1OCC(=O)Nc1nc(N)nc(N)n1` the activity change, negative = inhibition was 2.1% [at 2.29 µM] (inactive). For `CC(=O)N[C@H](Cc1ccc(O)cc1)C(=O)O`, the “activity change, negative = inhibition” value was -11.8% (inactive). In the case of `O=C(O)c1ccccc1C(=O)Nc1cc2c(cc1Br)-c1ccccc1C2=O`, the Potency is reported as 0.631 µM (active). For `[O-][N+]1(CC[N+]2([O-])CCCCC2)CCCCC1`, the “activity change, negative = inhibition” value was -3.3% (inactive). With `COc1ccc([C@H](O)c2ccccn2)cc1` the “activity change, negative = inhibition” value was -16% (inactive). For `O=c1[nH]cc(CS(=O)(=O)Cc2c[nH]c(=O)[nH]c2=O)c(=O)[nH]1`, the “activity change, negative = inhibition” value was -24.4% (inactive). In the case of `O=C(O)c1ccc(Nc2ccnc3cc(Cl)ccc23)cc1O`, the Potency is reported as 3.98 µM (active). For `N#CC(CC(=O)O)=C(c1ccccc1)c1ccccc1`, the activity change, negative = inhibition was -14.5% [at 2.29 µM] (inactive). In the case of `N[C@H]1[C@@H](C(=O)O)[C@H]2C=C[C@H]1C2`, the “activity change, negative = inhibition” value is reported as 9.9% (inactive). In the case of `N[C@H](CO)C(=O)NCC(=O)O` (HELM PEPTIDE1{[dS].G}$$$$V2.0), the activity change, negative = inhibition is reported as 3.6% [at 2.29 µM] (inactive). In the case of `COC(=O)CCCC(=O)O`, the activity change, negative = inhibition is reported as -7.3% [at 2.29 µM] (inactive). In the case of `N#C[C@H]1CN[C@H](N)N[C@@H]1N`, the activity change, negative = inhibition is reported as -11.6% [at 2.29 µM] (inactive). With `NC(N)=N/N=C\c1ccc(O)c(C(=O)O)c1` the activity change, negative = inhibition was -11.9% [at 2.29 µM] (inactive). With `O=C(O)CNCCc1ccccc1` the “activity change, negative = inhibition” value was -1.5% (inactive). For `Oc1ccc(Cl)cc1C=Nc1cnc2ccccc2c1`, the activity change, negative = inhibition was -13.2% [at 2.29 µM] (inactive). In the case of `O=C1C2[C@@H](c3ccccc3)N[C@@H](c3ccccc3)C1[C@H](c1ccccc1)N[C@H]2c1ccccc1`, the “activity change, negative = inhibition” value is reported as -18.6% (inactive). With `O=CN1CCN(C[C@H](O)CN2CCCCC2)CC1` the activity change, negative = inhibition was -17.6% [at 2.29 µM] (inactive). For `CC(=O)O[C@H]1CC[C@@]2(C)[C@@H](CC[C@H]3[C@H]2CC(=O)[C@@]2(C)[C@@H]3C[C@H]3CC(C)=CC(=O)[C@H]32)C1`, the activity change, negative = inhibition was -9% [at 2.29 µM] (inactive). In the case of `Nc1nccc(Nc2ccc(S(N)(=O)=O)cc2)n1`, the “activity change, negative = inhibition” value is reported as -8% (inactive). In the case of `COc1ccc(/C=N\NC(=O)O)cc1`, the Potency is reported as 0.501 µM (active). With `Cc1ccc(N2CCN(CCC(=O)O)CC2)cc1` the “activity change, negative = inhibition” value was -9% (inactive). With `O=C(O)[C@@H]1[C@@H](C(=O)NCc2ccccn2)[C@@H]2C=C[C@@H]1O2` the activity change, negative = inhibition was -0.1% [at 2.29 µM] (inactive). With `O=C(O)c1ccc(C(=O)c2ccccc2)c(C(=O)O)c1` the activity change, negative = inhibition was 3.1% [at 2.29 µM] (inactive). For `O=C1[C@@H]2[C@@H]3C=C[C@H]([C@@H]2C(=O)N1CN1CCSCC1)[C@@H]1[C@@H]2C(=O)N(CN4CCSCC4)C(=O)[C@@H]2[C@H]31`, the “activity change, negative = inhibition” value was -13.4% (inactive). With `O=C(NCc1cccnc1)[C@@H]1[C@@H](C(=O)O)[C@H]2CC[C@@H]1O2` the “activity change, negative = inhibition” value was -11% (inactive). For `CC(=O)[C@@H](C)CCO[C@@]1(C)OCC[C@@H]1C`, the “activity change, negative = inhibition” value was -19.3% (inactive). With `O=C(O)[C@@H](Cc1c[nH]c2ccccc12)C(=O)NO` the “activity change, negative = inhibition” value was -20.4% (inactive). With `CCCCn1cnc2c(SC)ncnc21` the Potency was 3.16 µM (active). In the case of `Cc1cc2ccc(OC(=O)c3ccc(N=C(N)N)cc3)cc2oc1=O`, the Potency is reported as 2.51 µM (active). For `O=C(O)CSc1cc(-c2ccccc2)nc2ccccc12`, the activity change, negative = inhibition was -4.7% [at 2.29 µM] (inactive). For `O=C(O)c1ccccc1CN1CCC[C@@H](C(=O)O)C1`, the “activity change, negative = inhibition” value was -5.2% (inactive). With `NS(=O)(=O)c1ccc(NCc2cnc3ccccc3n2)cc1` the activity change, negative = inhibition was -18.2% [at 2.29 µM] (inactive).
